# HP1b chromo inh = blocks HP1-beta chromodomain binding to methylated histone tails | AlphaScreen HP1-beta / biotin-H3K9me3 peptide binding | 390,000 tested, 0.56% active | P83916 | Potency, µM (highest dose often 114 µM), inactives show at the highest dose activity change, negative = inhibition, usual class: inhibitors; note: nearly all actives have a fitted effect of over 70% in size
# Target sequence (P83916 whole entry, looked up): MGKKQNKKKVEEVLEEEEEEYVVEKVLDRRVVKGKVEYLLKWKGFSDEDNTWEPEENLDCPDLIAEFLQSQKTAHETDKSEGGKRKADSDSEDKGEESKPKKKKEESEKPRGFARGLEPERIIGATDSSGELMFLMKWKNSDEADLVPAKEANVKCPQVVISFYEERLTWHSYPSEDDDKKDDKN
#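 AlphaScreen: HP1-beta (50 nM) preformed 30 min with biotin-H3(1-18)K9me3 peptide (50 nM) in PBS pH 7.4, 0.01% Tween-20. Compound added for 30 min at RT, then streptavidin donor/nickel chelate acceptor beads (10 ug/mL) for 30 min.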
# G9a inh = blocks human histone lysine methyltransferase G9a; Q96KQ7; G9a H3K9 monomethylation, AlphaScreen, 2 h; Potency, µM (top dose mostly 102 µM), for inactives: at the highest dose activity, negative = inhibition, most hits filed as inhibitors; 350,000 tested, 8.8% active; note: % is set by controls: 0 for no effect and ±100 for the full control effect; nearly all actives have a fitted effect of over 75% in size
# Target sequence (Q96KQ7 913-1193 limits assumed): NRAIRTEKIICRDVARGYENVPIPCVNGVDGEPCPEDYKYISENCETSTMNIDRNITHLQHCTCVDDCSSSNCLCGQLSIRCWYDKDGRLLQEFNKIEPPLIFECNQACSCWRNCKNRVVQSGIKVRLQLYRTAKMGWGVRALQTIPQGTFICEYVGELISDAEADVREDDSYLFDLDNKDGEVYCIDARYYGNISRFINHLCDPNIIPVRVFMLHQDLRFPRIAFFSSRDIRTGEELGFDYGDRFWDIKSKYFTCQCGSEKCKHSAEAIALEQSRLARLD
#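 AlphaScreen detection with an anti-monomethyl H3K9 antibody quantified product after a 2 h room-temperature reaction containing 500 nM biotinylated H3K9 peptide, 20 µM SAM and 20 nM enzyme, which had been preincubated 15 min with compound.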
# PLK1 PBD inh = inhibitors of human PLK1 polo-box domain binding; P53350; Plk1 PBD binding of FITC phosphopeptide, fluorescence polarization; Potency, µM, for inactives: max response, negative = inhibition, most hits filed as inhibitors; 360,000 tested, 2.8% active; AID 720504; note: series mostly up to about 57 µM; % is set by controls: 0 for no effect and ±100 for the full control effect; nearly all actives have a fitted effect of over 65% in size
# ALOX12 inh = blocks human arachidonate 12S-lipoxygenase. AID 1671190. Potency, µM (doses to about 108 µM), without a hit: at the highest dose activity change, negative = inhibition, most hits filed as inhibitors. purified 12hLO, xylenol orange hydroperoxide absorbance. 580,000 tested, 1.1% active; note: % is set by controls: 0 for no effect and ±100 for the full control effect
#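 Purified human 12hLO (150 nM final) in 25 mM Hepes, 0.01% Triton X-100, pH 7.0 was preincubated 15 min at room temperature with compound. Then 40 uM arachidonic acid was added, 30 min. Hydroperoxide was read by Fe-XO absorbance ratio 573/405 nm.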
# BAZ2B inh = blocks human BAZ2B | Q9UIF8 | AlphaScreen BAZ2B-H3K14Ac peptide displacement | Potency, µM (top dose mostly 114 µM), inactives show top-dose activity change, negative = inhibition, usual class: inhibitors | 360,000 tested, 4.4% active | AID 504333; note: % is set by controls: 0 for no effect and ±100 for the full control effect; nearly all actives have a fitted effect of over 60% in size
#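 Complex of BAZ2B and biotin-H3K14Ac (50 nM apiece) forms over 30 min at RT, then faces library compounds up to 110 uM for another 30 min; AlphaScreen beads added, 20 min dark incubation, luminescence read.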
# JMJD2A Tudor = inhibitors of human JMJD2A Tudor domain | O75164 | 390,000 tested, 4.4% active | Potency, µM (doses to about 114 µM), for the others: at the highest dose activity change, negative = inhibition, hits mostly inhibitors | AlphaScreen JMJD2A-Tudor / H3K4me3 peptide binding | AID 504339; note: % is set by controls: 0 for no effect and ±100 for the full control effect; nearly all actives have a fitted effect of over 50% in size
# * = called active by the depositor; ? = inconclusive; / = not tested or not shown; [ ] = another dose, or the depositor's remark. An excerpt weighted towards active compounds, which were near 9% of everything screened. Calls come from the whole dose curve; as a rule, active = well fitted curve in the direction sought with a large enough effect; inconclusive = small, poorly fitted or top-dose-only effect, or another doubt; inactive = no such curve, though single readings can be large; an effect the other way counts as inactive or inconclusive. Potency is the fitted concentration of half-maximal effect.
SMILES,HP1b chromo inh,G9a inh,PLK1 PBD inh,ALOX12 inh,BAZ2B inh,JMJD2A Tudor
COc1cccc(C(=O)NCCSCc2c(F)cccc2Cl)c1,4%,-3%[0.501 µM],21µM*,?,6%,?
O=C(NC(=S)Nc1ccccc1)c1ccc(Br)o1,-4%,?,-7%,-17%,-30%,-10%
CC1CC(C)(C)CC2(C1)NC(=O)N(CC(=O)N1CCN(S(=O)(=O)c3ccc(F)c(F)c3F)CC1)C2=O (stereo unspecified),26%,/,-1%,?,/,20µM*
CC(=O)Oc1ccc2nc(-c3cccs3)oc(=O)c2c1,16%,2%[0.501 µM],-12%,?,-1%,-5%
O=S(=O)(c1ccc(NC(=S)NC2CC2)cc1)N1CCOCC1,28%[57 µM],7%,?,-2%,-1%,-7%
O=C(NCCn1nc(-c2ccc(F)cc2)ccc1=O)c1cccc(C(F)(F)F)c1,/,/,/,-2%,/,/
CC(C)N(C(=O)CS(=O)(=O)c1ccc(Cl)c(Cl)c1)C(C)C,32%,11%[12.7 µM],-8%,0%,-4%,-12%
Cc1ccccc1OCCn1c(CCNC(=O)C(C)C)nc2ccccc21,33%,2%,1%,23%,-2%,-11%
COCCCNC(=O)COc1ccc(-c2nccc(-c3ccccn3)n2)cc1,15%,-6%[59 µM],-1%,-3%,4%,-11%
Cc1cccc(-c2nc(C#N)c(NCc3ccco3)o2)c1,13%,45µM*,-1%,?,50µM*,-22%
Cc1nnc(SCC(=O)Nc2ccc(N(C)C)cc2)n(N)c1=O,-9%,-16%,?,8%,-7%,-26%
COc1cccc(NC(=O)[C@@H](NC(=O)N2CCn3c2nc2ccccc23)C(C)C)c1,41%,4%,-8%,0%,-20%,-5%
Cc1ccc(SCC(=O)Nc2ccc(S(=O)(=O)Nc3ncccn3)cc2)cc1,19%,45µM*,-20%,-28%,-17%,-22%
COc1ccc(C2CC(c3c(-c4ccccc4)c4cc(Cl)ccc4[nH]c3=O)=NN2C(=O)CCC(=O)O)cc1 (stereo unspecified),-17%,-29%,?,?,-15%,-18%
Clc1ccccc1Cn1nnc2c(N3CCCC3)ncnc21,25%,-5%,-2%,-10%,-1%,-9%
Cc1ccc(C(=O)NC(=S)Nc2ccc3c(c2)OCCO3)c(C)c1,14%,?,-9%,13µM*,?,?
O=C(CSc1nnnn1-c1ccc(F)cc1)c1ccc(O)c(O)c1,-14%,?,-21%,14µM*,45µM*,?
CN(C)C1C(=O)C(C(N)=O)C(=O)C2(O)C(=O)C3C(=O)c4c(O)ccc(Cl)c4C(O)C3CC12 (stereo unspecified),/,16µM*,/,/,/,/
O=C(Cc1ccc(Cl)c(Cl)c1)Nc1ccccc1N1CCOCC1,54%,79µM*,-10%,-17%,/,12%
CN(C)c1ccc(NS(=O)(=O)c2cc3c4c(c2)CC(=O)N4CCC3)cc1,?,/,-15%,-13%,45µM*,?
O=C(N/N=C1/CCS(=O)(=O)c2ccc(F)cc21)c1cccnc1,43%,-8%[12.7 µM],8%,2%,-15%,-8%
COc1ccc(Cn2ccc3nc(C)c(C(=O)N4CCN(c5ccc(F)cc5)CC4)cc3c2=O)cc1,26%,-4%[59 µM],/,5%,-17%,-27%
O=C(c1ccc(Cl)cc1)C(CN1CCCCCC1)c1ccccc1 (stereo unspecified),/,/,/,-14%,/,/
CCOc1ccc2nc(N(CCN(C)C)C(=O)c3cc4ccccc4cc3OC)sc2c1,?,50µM*,-9%,/,?,40µM*
COc1cc(NC(=O)c2cccc(Cl)c2)c(OC)cc1NC(=O)CN1CCOCC1,15%,45µM*,-4%,-1%,?,?
SMILES,HP1b chromo inh,G9a inh,PLK1 PBD inh,ALOX12 inh,BAZ2B inh,JMJD2A Tudor
Cc1nc(NC(=O)COC(=O)c2ccc(S(=O)(=O)N3CCc4ccccc4C3)cc2)c(Cl)cc1Cl,21%,?,-4%,-14%,-18%,-11%
O=c1c2ccccc2nc(/C=C/c2cccc([N+](=O)[O-])c2)n1CCCO,19%,/,-5%,0%,/,-25%
CC(C)c1ccc(NS(=O)(=O)c2ccc3[nH]cc(C(=O)NC4CCCCC4)c(=O)c3c2)cc1,11%,?,/,35µM*,/,?
COc1ccc(OC)c(CN2CCN(Cc3cc(=O)oc4cc(O)ccc34)CC2)c1,15%,35µM*,-5%,9%,-19%,-20%
S=C(c1cn(CCOc2cccc3ccccc23)c2ccccc12)N1CCCC1,2%,?,3%,?,-9%,?
COc1ccc(-c2c[n+]3c(n2-c2ccccc2)CCCCC3)cc1,2%,-1%,30µM*,-1%,-2%,-26%
O=C(NCCCN1CCc2ccccc2C1)C1CCN(S(=O)(=O)N2CCCC2)CC1,16%,27%[0.501 µM],-5%,15%,50µM*,-25%
CCCN(C(=O)Cn1nc(C)c([N+](=O)[O-])c1C)c1c(N)n(Cc2ccccc2)c(=O)[nH]c1=O,21%,45µM*,-2%,?,9%,-3%
Cc1nnc(NC(=O)CSc2nccn2-c2ccc(F)cc2)s1,15%,-40%,-5%,0%,/,-12%
CCn1c2ccccc2c2cc(/C=N/n3c(-c4cc(C)[nH]n4)n[nH]c3=S)ccc21,-7%,2.5µM*,-27%,3%,-34%,?
N#CC1(c2ccc(-c3cccc(CN4CCOCC4)c3)cc2)CCCC1,/,/,/,40%,/,/
C=CCNCc1ccc(C(=O)NCCCCCCC)cc1[N+](=O)[O-],26%,23%[2.33 µM],-5%,-4%,10%,-21%
CC(=O)Nc1cccc(C(=O)N/N=C/c2ccccc2F)c1,31%,2%[59 µM],-24%,0%,-31%,-12%
CCOP(=O)(OCC)C(Nc1cccc([N+](=O)[O-])c1)c1ccc(N(C)C)cc1 (stereo unspecified),?,?,-5%,73%,40µM*,50µM*
Oc1c(C(c2ccc(F)cc2)N2CCc3ccccc3C2)sc2ncnn12 (stereo unspecified),22%,7.9µM*,?,-16%,10%,?
c1ccc2c(c1)CCN(C1CCCCC1)C2,?,20µM*,-11%,?,79µM*,25µM*
O=C(Nc1ccc(Nc2ccncc2)cc1)c1ccc([N+](=O)[O-])cc1,24%,-27%,0%,0%,-16%,-16%
COc1cc(NS(=O)(=O)c2ccc(F)cc2)c(OC)cc1NC(C)=O,34%,-6%[59 µM],3%,0%,/,3%
